The campaign covered roughly 57,000 compounds. About 200 (0.35%) were called active. The sample as a whole holds a higher share of actives than the screen did. A number with no mark means an inactive call.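 How the source made its calls: active means mean inhibition of replicates at least 50% and every single replicate also reaching 50%; inconclusive means mean inhibition at least 50% but some replicate falls below 50%; inactive means mean inhibition under 50%.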

The target in this experiment is Histone-lysine N-methyltransferase EZH2 (Homo sapiens) (UniProt Q15910). The experiment in a line: EZH2/PRC2 methyltransferase inhibitors, primary screen, biochemical, DELFIA time-resolved fluorescence, single point (AID 651548).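 Further: dimethyl H3K27 on biotinylated H3 21-44 peptide detected by antibody; plate controls were median neutral control wells for no effect and median positive control wells for full effect.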 Conditions: PRC2 H3K27 methylation, DELFIA TRF, 1 h; at 12.5 µM; hits give high values.
Histone-lysine N-methyltransferase EZH2 (Homo sapiens), sequence (Q15910 whole entry, looked up): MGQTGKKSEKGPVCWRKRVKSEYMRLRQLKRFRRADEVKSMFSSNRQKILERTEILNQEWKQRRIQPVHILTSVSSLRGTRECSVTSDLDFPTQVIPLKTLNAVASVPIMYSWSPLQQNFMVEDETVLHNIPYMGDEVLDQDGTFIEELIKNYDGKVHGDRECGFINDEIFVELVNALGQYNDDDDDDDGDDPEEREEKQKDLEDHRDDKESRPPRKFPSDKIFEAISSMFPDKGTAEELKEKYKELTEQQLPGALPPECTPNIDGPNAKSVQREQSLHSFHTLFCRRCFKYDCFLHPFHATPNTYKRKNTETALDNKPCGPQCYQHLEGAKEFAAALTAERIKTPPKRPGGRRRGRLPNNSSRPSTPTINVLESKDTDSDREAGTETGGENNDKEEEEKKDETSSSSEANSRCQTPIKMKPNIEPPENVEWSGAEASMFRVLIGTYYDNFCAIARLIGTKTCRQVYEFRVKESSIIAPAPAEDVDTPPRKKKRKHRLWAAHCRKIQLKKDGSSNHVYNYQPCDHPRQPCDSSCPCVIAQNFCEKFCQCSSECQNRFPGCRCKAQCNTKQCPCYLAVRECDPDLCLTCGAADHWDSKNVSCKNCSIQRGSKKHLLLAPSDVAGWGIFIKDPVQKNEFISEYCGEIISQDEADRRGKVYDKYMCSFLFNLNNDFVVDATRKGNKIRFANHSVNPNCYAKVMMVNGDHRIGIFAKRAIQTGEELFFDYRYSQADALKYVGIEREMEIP
In general, inhibition refers to the change of the read-out against control, counted positive when it falls. For `CCC(=O)N1C[C@@H](C)[C@H](OC)CN(C)C(=O)c2ccc(NC(=O)COC)cc2OC[C@@H]1C`, the inhibition was 2.05%.

For `C[C@@H]1CN([C@H](C)CO)C(=O)c2cc(NC(=O)CCCN(C)C)ccc2O[C@@H](C)CCCCO[C@H]1CN(C)CC1CCCCC1`, the inhibition was -6.09%.

Consider `C[C@@H]1CN([C@H](C)CO)S(=O)(=O)c2ccc(-c3ccccc3)cc2O[C@@H]1CN(C)C(=O)C1CC1`, for which the inhibition was 7.84%.

On to `CCCCCc1ccc(/C=C/C(=O)Nc2ccccc2C(=O)O)cc1`, for which the inhibition is 61.8% (active).

With `CCCN1C[C@H](C)[C@@H](OC)CN(C)C(=O)c2ccc(NC(=O)C3CCOCC3)cc2OC[C@H]1C`, the inhibition is 7.14%.

`CCOC(=O)C1CCCN(C(=O)c2c[nH]n3c(=O)c(Cc4ccc(Cl)cc4)c(C)nc23)C1` (configuration not stated): the inhibition was 11.7%.

For `COc1cccc(-c2cnc3c(c2)C(=O)N([C@H](C)CO)C[C@@H](C)[C@H](CN(C)Cc2ccc(F)cc2)O3)c1`, the inhibition is 10%.

As to `COCC(=O)N(C)C[C@@H]1Oc2cc(C#CCC(C)C)ccc2S(=O)(=O)N([C@@H](C)CO)C[C@@H]1C`, the inhibition was 7.89%.

In the case of `CC(C)NC(=O)N(C)C[C@@H]1Oc2cc(C#C[C@H](C)O)ccc2S(=O)(=O)N([C@@H](C)CO)C[C@H]1C`, the inhibition is 8.88%.

Take `CO[C@@H]1CN(C)C(=O)c2cc(NC(=O)c3cnccn3)ccc2OC[C@@H](C)N(CC2CC2)C[C@H]1C`: the inhibition is -3.51%.

For `COc1cccc(S(=O)(=O)N[C@@H]2C=C[C@H](CC(=O)NC3CCC3)O[C@H]2CO)c1`, the inhibition was 4.61%.

With `COc1cccc(S(=O)(=O)N[C@H]2C=C[C@H](CC(=O)NCc3ccc(Cl)cc3)O[C@@H]2CO)c1`, the inhibition was 7.24%.

`O=C(C[C@H]1C[C@@H]2c3cc(NS(=O)(=O)c4ccc(F)cc4)ccc3O[C@@H]2[C@H](CO)O1)NCc1cccc(F)c1`: the inhibition was -5.18%.

Turning to `CO[C@@H]1CN(C)C(=O)c2cc(NC(=O)NC3CCCCC3)ccc2OC[C@H](C)N(CC2CC2)C[C@H]1C`, the inhibition is -6.48%.

Take `CO[C@@H]1CN(C)C(=O)c2ccc(NC(=O)c3ccccn3)cc2OC[C@@H](C)N(C(=O)C2CCCCC2)C[C@H]1C`: the inhibition was -0.858%.

For the molecule `O=C(Nc1ccccc1)N[C@H]1CC[C@H](CCNC(=O)c2ccccc2F)O[C@H]1CO`, the inhibition is -1.66%.

Take `COc1ccc(NC(=O)N[C@H]2CC[C@@H](CCNS(=O)(=O)c3cccc(Cl)c3)O[C@H]2CO)cc1`: the inhibition is -37.3%.

Take `CO[C@@H]1CN(C)C(=O)c2cc(NS(=O)(=O)c3ccc(Cl)cc3)ccc2OC[C@H](C)NC[C@@H]1C`: the inhibition was 3.36%.

Regarding `COc1cccc(S(=O)(=O)Nc2ccc3c(c2)[C@@H]2C[C@@H](CC(=O)NCc4ccc(Cl)cc4)O[C@H](CO)[C@@H]2O3)c1`, the inhibition is -2.95%.

On to `COc1ccc(CNC(=O)C[C@H]2CC[C@H](NC(=O)Nc3ccc4c(c3)OCO4)[C@H](CO)O2)cc1`, for which the inhibition is 13.2%.

As to `C[C@H]1CN([C@@H](C)CO)C(=O)c2cccc(NC(=O)Nc3ccccc3)c2O[C@H]1CN(C)Cc1ccc(C(F)(F)F)cc1`, the inhibition was -14.8%.

On to `CCNC(=O)C[C@@H]1CC[C@@H](NC(=O)NC2CCCCC2)[C@H](CO)O1`, for which the inhibition was -1.26%.

For `CO[C@@H]1CN(C)C(=O)c2cc(NC(=O)c3ccno3)ccc2OC[C@@H](C)N(S(C)(=O)=O)C[C@@H]1C`, the inhibition is 4.22%.

As for `OC[C@@]1(O)CO[C@H](OC[C@H]2O[C@@H](OC(CCCCc3ccc(O)cc3)CCc3ccc(O)cc3)[C@H](O[C@H]3OC[C@](O)(CO)[C@H]3O)[C@@H](O)[C@@H]2O)[C@@H]1O` (some centres not stated), the inhibition is 99% (active).

Consider `CO[C@@H]1CN(C)C(=O)c2cc(NC(=O)C3CC3)ccc2OC[C@H](C)N(C(=O)c2ccccc2F)C[C@H]1C`, for which the inhibition was 3.97%.

For the molecule `CC1=COC(O[C@@H]2O[C@H](CO)[C@@H](O)[C@H](O)[C@H]2O)C2C1CC(O)C2CO` (some centres not stated), the inhibition is 58.6% (active).

Consider `CO[C@H]1CN(C)C(=O)c2ccc(NC(C)=O)cc2OC[C@@H](C)NC[C@H]1C`, for which the inhibition is -8.55%.

In the case of `CO[C@H]1CN(C)C(=O)c2cc(NS(=O)(=O)c3ccccc3)ccc2OC[C@H](C)NC[C@@H]1C`, the inhibition is 3.07%.

Turning to `CO[C@H]1CN(C)C(=O)c2ccc(NS(C)(=O)=O)cc2OC[C@@H](C)N(Cc2ccccc2)C[C@H]1C`, the inhibition is 27.6%.

In the case of `O=S(=O)(NCC[C@H]1CC[C@@H](NS(=O)(=O)c2ccccc2Cl)[C@@H](CO)O1)c1ccc(Cl)cc1`, the inhibition was -8.5%.

In the case of `COc1ccccc1NC(=O)N[C@H]1CC[C@@H](CC(=O)N[C@@H](C)c2ccccc2)O[C@H]1CO`, the inhibition is -11.3%.

Turning to `CO[C@@H]1CN(C)C(=O)c2cc(NC(=O)c3cnccn3)ccc2OC[C@@H](C)N(C(=O)C2CC2)C[C@@H]1C`, the inhibition was 3.91%.

Consider `O=C(Nc1ccccc1)Nc1ccc2c(c1)[C@@H]1C[C@@H](CC(=O)N3CCCCC3)O[C@H](CO)[C@@H]1O2`, for which the inhibition is -1.6%.

For `COc1cccc(C(=O)Nc2ccc3c(c2)OC[C@H](C)N(C(C)=O)C[C@@H](C)[C@@H](OC)CN(C)C3=O)c1`, the inhibition is 6.08%.

Turning to `CN1CCN(C(=O)c2cc3c(c(-c4cccc(-c5ccc(C(=O)N(C)C)cc5)c4)n2)[C@@H](CCO)N([S@](=O)C(C)(C)C)C3)CC1`, the inhibition is -12.8%.

Turning to `COc1ccccc1CNC(=O)C[C@H]1C[C@H]2c3cc(NS(=O)(=O)c4ccc(F)cc4)ccc3O[C@H]2[C@@H](CO)O1`, the inhibition was -7.14%.

In the case of `COc1ccccc1-c1cn(CC[C@H]2CC[C@@H](NC(=O)Cc3ccccn3)[C@@H](CO)O2)nn1`, the inhibition is 9.32%.

On to `CCCN(C)C[C@H]1Oc2cc(C#CCC3CCCC3)ccc2S(=O)(=O)N([C@@H](C)CO)C[C@@H]1C`, for which the inhibition was 10.9%.

As to `COc1ccccc1C(=O)Nc1ccc2c(c1)C(=O)N(C)C[C@@H](OC)[C@@H](C)CN(C)[C@H](C)CO2`, the inhibition was 1.85%.

On to `COc1cccc(NC(=O)N[C@@H]2C=C[C@H](CC(=O)NCc3ccccn3)O[C@H]2CO)c1`, for which the inhibition is -2.05%.

Consider `CO[C@@H]1CN(C)C(=O)c2ccc(NC(=O)Nc3c(C)noc3C)cc2OC[C@@H](C)N(C(=O)Nc2cccc(Cl)c2)C[C@H]1C`, for which the inhibition was -3.56%.

Turning to `CCCN(C)C[C@H]1OCCCC[C@@H](C)Oc2ccc(NC(=O)Nc3ccc(F)cc3)cc2C(=O)N([C@@H](C)CO)C[C@H]1C`, the inhibition was 18.6%.

Take `COCC(=O)Nc1ccc2c(c1)[C@@H]1C[C@H](CC(=O)NCc3cc(F)ccc3F)O[C@@H](CO)[C@@H]1O2`: the inhibition is -6.69%.

On to `C[C@@H]1CN([C@@H](C)CO)S(=O)(=O)c2ccc(C#CCC3CCCC3)cc2O[C@@H]1CN(C)C`, for which the inhibition was -6.13%.

On to `COC(=O)C1=CO[C@@H](O[C@@H]2O[C@H](CO)[C@@H](O)[C@H](O)[C@H]2O)[C@@H]2[C@@H](C)[C@@H](OC(=O)C3=CO[C@@H](O[C@@H]4O[C@H](CO)[C@@H](O)[C@H](O)[C@H]4O)[C@@H]4[C@@H](C)[C@@H](OC(C)=O)C[C@H]34)C[C@H]12`, for which the inhibition is -4.29%.

Take `O=C(C[C@@H]1C[C@@H]2c3cc(NC(=O)C4CCC4)ccc3O[C@@H]2[C@@H](CO)O1)NCCN1CCCCC1`: the inhibition is -3.85%.

In the case of `O=C(C[C@@H]1C=C[C@@H](NS(=O)(=O)c2ccc(F)cc2)[C@@H](CO)O1)NCCN1CCCCC1`, the inhibition was 7.22%.

For `CN(C)CC(=O)N[C@H]1CC[C@@H](CCNC(=O)C2CCCC2)O[C@@H]1CO`, the inhibition is 4.19%.

For the molecule `COc1cccc(-c2ccc3c(c2)O[C@H](CN(C)C(=O)c2ccccc2F)[C@@H](C)CN([C@@H](C)CO)S3(=O)=O)c1`, the inhibition was 0.0695%.

For `CN(C)C(=O)C[C@H]1C[C@H]2c3cc(NC(=O)Nc4ccc(C(F)(F)F)cc4)ccc3O[C@H]2[C@@H](CO)O1`, the inhibition is -22.5%.

`CN(C)Cc1cn(CC[C@H]2CC[C@H](NC(=O)Nc3ccccc3F)[C@@H](CO)O2)nn1`: the inhibition is 24.4%.

As for `CCC(=O)Nc1ccc2c(c1)C(=O)N(C)C[C@H](OC)[C@@H](C)CN(Cc1cccnc1)[C@H](C)CO2`, the inhibition is 2.36%.

Take `COCC#Cc1ccc2c(c1)O[C@H](CN(C)C(=O)CN(C)C)[C@@H](C)CN([C@H](C)CO)S2(=O)=O`: the inhibition was -3.07%.

In the case of `CN(C)CC(=O)N[C@@H]1CC[C@H](CCn2cc(C3CCCC3)nn2)O[C@H]1CO`, the inhibition is -5.37%.

As to `O=C(C[C@@H]1C=C[C@H](NC(=O)C2CCC2)[C@@H](CO)O1)NCC1CC1`, the inhibition was 10.5%.

Take `C[C@@H]1CN([C@H](C)CO)S(=O)(=O)c2ccc(C#CC3(O)CCCC3)cc2O[C@@H]1CN(C)C(=O)c1cccnc1`: the inhibition was 5.12%.

With `O=C(C[C@@H]1CC[C@H](NC(=O)C2CC2)[C@@H](CO)O1)NCc1ccncc1`, the inhibition was 3.36%.

Regarding `CO[C@H]1CN(C)C(=O)c2ccc(NS(=O)(=O)c3cn(C)cn3)cc2OC[C@@H](C)N(C)C[C@@H]1C`, the inhibition was -2.12%.

Consider `CCC(=O)N(C)C[C@H]1Oc2cc(C#CC3CCCC3)ccc2S(=O)(=O)N([C@H](C)CO)C[C@@H]1C`, for which the inhibition is 10%.

For `C[C@@H]1CN([C@@H](C)CO)C(=O)c2cc(Br)cnc2O[C@H]1CN(C)Cc1ccc(-c2ccccc2)cc1`, the inhibition was 32.3%.

For the molecule `CO[C@H]1CN(C)C(=O)c2cc(NC(=O)NC(C)C)ccc2OC[C@@H](C)NC[C@@H]1C`, the inhibition was 4.41%.

With `CN(C)C(=O)C[C@H]1CC[C@H](NC(=O)NC2CCCC2)[C@@H](CO)O1`, the inhibition was 6.6%.

Values taken from PubChem BioAssay AID651548 (Broad Institute, 2012).
